The supplement of paper PMC11417369
In all, about 25,000 sequences were measured (“ln(normalized median fluorescence intensity)”: median about 7.1, highest 2% from about 10 on). What follows is part of a selection rich in the highest values, with near analogues and random picks from the rest.

These sequences were tested on PfSIP2 AP2 domain 1 (GST-tagged) (assay: gcPBM binding intensity (ln(normalized median fluorescence intensity)); higher = stronger DNA binding).
Method in brief: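 An Agilent 4 × 180k array of primer-extended double-stranded 36-bp intergenic genomic probes, with negative controls, was incubated for 1 h with GST-tagged P. falciparum DNA-binding domains expressed in E. coli. Alexa488 anti-GST antibody detected bound protein, scanned at 488 nm. Binding intensity is the highest Masliner-normalised natural-log median intensity across replicate spots of either probe orientation.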
With “TTCTTTGCTTTTCAAACACACAAAAGTTATTATATT [CACACA_site521]” the “gcPBM binding intensity (ln)” value was 7.22.
In the case of “AAAAGAAAATTAAATTAACACACATAAATATATATA [CACACA_site8482]”, the “gcPBM binding intensity (ln)” value is reported as 7.27.
“CGAACTGCACTTTTTAGTACTTAATAATTATTTTTT [XGTACX_site2446]” was tested, and the “gcPBM binding intensity (ln)” value was 8.47.
In the case of “AAATATTCATAGTATACACACATTTATTTATAACCA [CACACA_site6502]”, the “gcPBM binding intensity (ln)” value is reported as 6.9.
With “CCATTAAGACACATTGCACACGTGCACCCATAGAAA [CACACA_site4388]” the “gcPBM binding intensity (ln)” value was 12.4.
With TTTATCTAAATATGTGTGCACTCGTTAATTTTTTTT the “gcPBM binding intensity (ln)” value was 10.5.
“TTTTGTTTATGTGTGCATTATATTATATTTTTTATT [TGCATGCA_negctrl_site146]” was tested, and the “gcPBM binding intensity (ln)” value was 7.83.
In the case of TTTAGTGAGTTTGTTGTGCACTGAAAAAATTACAAT, the “gcPBM binding intensity (ln)” value is reported as 10.5.
In the case of “TATGTATTTTTATGCACACATGCGTGGCTTATATAA [CACACA_site387]”, the “gcPBM binding intensity (ln)” value is reported as 7.39.
“TAACAAAACCTTATATGTACACACATATACATCACA [XGTACX_site6772]” was tested, and the “gcPBM binding intensity (ln)” value was 7.16.
For “ATTTTTTTTTTTTTTTTTTTTGCACCATAAAATAAT [CACACA_negctrl_site1324]”, the “gcPBM binding intensity (ln)” value was 11.3.
For CCTAATTTTATTAGGGTGCATTTTTAGTTAAATATA, the “gcPBM binding intensity (ln)” value was 11.2.
In the case of “CGAGCAAGACGGGGTGCACACAAACTAATATGCCGA [CACACA_site7936]”, the “gcPBM binding intensity (ln)” value is reported as 12.1.
For “AAATAAGAAAATCATAGTACATAGGAATAGAAGAAC [XGTACX_site3135]”, the “gcPBM binding intensity (ln)” value was 7.59.
“ATACATATAGGATGCACACATAATTCAAATACAATA [CACACA_site651]” was tested, and the “gcPBM binding intensity (ln)” value was 7.73.
“AGGTGCTTAATATATACACACATACAGATATATATA [CACACA_site5552]” was tested, and the “gcPBM binding intensity (ln)” value was 7.6.
“ATATATATATTTTATGCATGTTCATTTTCTATATTT [TGCATGCA_site442]” was tested, and the “gcPBM binding intensity (ln)” value was 8.1.
In the case of “ATATCAAATTCTGAAACACACAAAATTACACCTCTA [CACACA_site169]”, the “gcPBM binding intensity (ln)” value is reported as 7.06.
In the case of “TTCTGTATACGGTGTGCACACAATTAAAAAAAAAAA [CACACA_site1416]”, the “gcPBM binding intensity (ln)” value is reported as 9.47.
For “AAAATTAAAAATAACACACACATATATATATTTATA [CACACA_site2776]”, the “gcPBM binding intensity (ln)” value was 6.9.
TTTTGTTATTTTTTAGTGCATATAAAGGTTGTTAAG was tested, and the “gcPBM binding intensity (ln)” value was 8.64.
With “AAAAATAAGATATATACACACATATAAATATAAATA [CACACA_site7396]” the “gcPBM binding intensity (ln)” value was 6.82.
With “TAATATAATCTGAGTGCACACAAATAAATAAACATA [CACACA_site8032]” the “gcPBM binding intensity (ln)” value was 10.3.
With TTATATAGGCAGATGGTGCATCTATTTATAAGCAAC the “gcPBM binding intensity (ln)” value was 10.7.
In the case of “TTGCATATTTCTAATTGTACATTATTTTATTTTATA [XGTACX_site8451]”, the “gcPBM binding intensity (ln)” value is reported as 6.96.
For “ATATAAGTACGGCATGCATGCACATTTTTTTATTCC [TGCATGCA_site101]”, the “gcPBM binding intensity (ln)” value was 7.09.
With TATATATAAATATATGTGCACTTTTTATATTTATAT the “gcPBM binding intensity (ln)” value was 10.6.
In the case of “TAAAATAAATTGTGCACACATATTTATAAATATGAA [CACACA_site2331]”, the “gcPBM binding intensity (ln)” value is reported as 9.66.
In the case of “AATAAAAAAAAAAATAATATATATGTATAAATATAT [CACACA_negctrl_site1561]”, the “gcPBM binding intensity (ln)” value is reported as 6.83.
In the case of AAATGAATATTCATAGTGCAATATATAAATGAAAAT, the “gcPBM binding intensity (ln)” value is reported as 7.94.
With “TATAATGCTCTTCTTTGTACATATTATGATTATATT [XGTACX_site2332]” the “gcPBM binding intensity (ln)” value was 7.15.
For “AATATATCCTATTCGAACAAAAATACATGCACATAT [CACACA_negctrl_site1058]”, the “gcPBM binding intensity (ln)” value was 9.28.
In the case of “ATGAACATTTATAAATGTACTCACATATATATATTT [XGTACX_site6692]”, the “gcPBM binding intensity (ln)” value is reported as 7.02.
For “AATAAATAGATATATACACACATATATGTGTACATA [CACACA_site7476]”, the “gcPBM binding intensity (ln)” value was 7.06.
